In the library only some 5.3% were active in any assay of this set; here they are far more common.
VACV Venus inh: vaccinia inhibition (Venus reporter) | actives 0.46% (n = 330,000) | AID 720580 | Vaccinia virus Venus reporter expression, fluorescence | Potency, µM (highest dose often 36.5 µM), inactives show top-dose activity change, negative = inhibition, most hits filed as inhibitors; calls by dose curve; tested in A549 cells; further: nearly all actives have a fitted effect of over 30% in size
Marburg entry inh: inhibitors of Marburg virus binding or cell entry | Marburg virus pseudotyped entry inhibition, cell reporter | Potency, µM (top dose mostly 37.8 µM), for inactives: at the highest dose activity change, negative = inhibition, usual class: inhibitors | AID 540276 | actives 1.8% (n = 300,000); calls by dose curve; tested in HEK293 cells
HCV inh: inhibitors of hepatitis C virus infection; Huh7.5.1 HCVcc-Cre infection, luciferase reporter, 44 h; Potency, µM (doses to about 41.8 µM), inactives show at the top dose activity change, negative = inhibition, hits mostly inhibitors; actives 3.4% (n = 340,000); AID 651820; active means well fitted inhibition curve with a large enough effect; inconclusive means small, poorly fitted or top-dose-only effect, or another doubt; inactive means no such curve, though single readings can be large or run the other way
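After 44 h co-culture of compound, cells and HCVcc-Cre (~0.5 moi), substrate is added for 15 min at room temperature and luciferase measured over 15 sec. Cells were seeded at 1,000/well and pre-cultured 4 h.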
FMDV inh: blocks foot and mouth disease virus; AID 1159524; Potency, µM (doses to about 57.9 µM), for inactives: at the top dose activity change, negative = inhibition, most hits filed as inhibitors; FMDV antiviral cell-based qHTS; actives 1.2% (n = 410,000); calls by dose curve; tested in HEK293T cells; further: read-out not given here; nearly all actives have a fitted effect of over 45% in size
Lassa entry inh: inhibitors of Lassa virus binding or cell entry; Lassa virus pseudotype entry inhibition, cell reporter; Potency, µM (series often up to 37.9 µM), for the others: at the top dose activity change, negative = inhibition, actives largely listed as inhibitors; actives 1.2% (n = 300,000); AID 540256; calls by dose curve; tested in HEK293 cells; further: nearly all actives have a fitted effect of over 50% in size
Vaccinia mCherry: vaccinia inhibition (mCherry reporter) | Vaccinia virus mCherry reporter infection, fluorescence | Potency, µM (doses to about 36.5 µM), inactives show at the highest dose activity change, negative = inhibition, most hits filed as inhibitors | actives 0.63% (n = 310,000); calls by dose curve; tested in A549 cells; further: nearly all actives have a fitted effect of over 35% in size
The depositor's hits bear a star; [ ] = dose if it differs, or a comment. On the % scale 0 is the no-effect control and ±100 the full control effect; potency means the concentration at half of the fitted maximal effect.

How did Cc1cccn2c(=O)c3cc(C(=O)NCCN4CCOCC4)c(=N)n(CCCN4CCOCC4)c3nc12 do in these assays?
VACV Venus inh: -9%; Marburg entry inh: 7.9µM*; HCV inh: inconclusive; FMDV inh: -2%; Lassa entry inh: inconclusive; Vaccinia mCherry: inactive

Results for COc1ccc(C(=O)Oc2c(CN3CCOCC3)cc(Cl)c3cccnc23)cc1 ?
VACV Venus inh: inconclusive; Marburg entry inh: inconclusive; HCV inh: 13µM*; FMDV inh: -24%; Lassa entry inh: -22%

How did O=C(NS(=O)(=O)c1ccc(NC(=O)C2CCCO2)cc1)c1ccccc1 (centres undefined) do in these assays?
Marburg entry inh: -2%; HCV inh: 3%; FMDV inh: -18%; Lassa entry inh: -16%

How did CCCC(=O)Nc1ccc(Cl)c(NC(=O)c2ccc([N+](=O)[O-])cc2Cl)c1 do in these assays?
VACV Venus inh: -23%; Marburg entry inh: inconclusive; HCV inh: inconclusive; FMDV inh: -10%; Lassa entry inh: 6%; Vaccinia mCherry: inconclusive

Results for CCOc1cc(CNCCc2c[nH]c3ccccc23)cc(Cl)c1OC ?
VACV Venus inh: -29%; Marburg entry inh: inconclusive; HCV inh: 10µM*; FMDV inh: inconclusive; Lassa entry inh: -19%; Vaccinia mCherry: -28%

How did CCn1c(-c2ccccc2F)nc2cc(C(=O)N3CCNC(=O)C3CC(=O)OC)cc(NC(C)=O)c21 (centres undefined) do in these assays?
VACV Venus inh: 10%; FMDV inh: 2%; Vaccinia mCherry: 2%

Results for CCC(=O)Nc1ccc(N/C(N)=N/c2nc(C)cc(C)n2)cc1 ?
HCV inh: inconclusive; FMDV inh: -11%

Results for CC(C)c1ccc(-c2nnc3n(CCc4ccccc4)c(=O)c4ccccc4n23)cc1 ?
VACV Venus inh: -9%; Marburg entry inh: 5%[46.1 µM]; FMDV inh: 28µM*; Lassa entry inh: -2%[46.1 µM]; Vaccinia mCherry: -26%

Results for CC(C)c1ccc(CNCc2ccccc2)cc1 ?
VACV Venus inh: -13%; Marburg entry inh: 18µM*; HCV inh: -10%; Lassa entry inh: 13%; Vaccinia mCherry: -3%

Results for Cc1ccccc1Cn1c(SCc2ccc(C(=O)NC3CCCCC3)cc2)nc2ccncc21 ?
VACV Venus inh: -20%; Marburg entry inh: -11%[46.1 µM]; FMDV inh: 1%; Vaccinia mCherry: -20%

How did COc1ccc(Cc2[nH]n3c(=O)cc(C(C)C)nc3c2-c2ccccc2)cc1 do in these assays?
VACV Venus inh: -19%; Marburg entry inh: 13µM*; HCV inh: inconclusive; FMDV inh: inconclusive; Lassa entry inh: inconclusive; Vaccinia mCherry: inconclusive

What do the screens show for `COc1ccccc1/C=C/C(=O)OCC(=O)c1c(N)n(C)c(=O)n(C)c1=O`?
VACV Venus inh: -15%; Marburg entry inh: 0.89µM*; HCV inh: 3%; FMDV inh: -2%; Lassa entry inh: 18%; Vaccinia mCherry: -16%

What do the screens show for `CCCCC(=O)NC(c1ccc(N(C)C)cc1)c1ccc2cccnc2c1O` (centres undefined)?
VACV Venus inh: -27%; Marburg entry inh: inconclusive; HCV inh: 4µM*; FMDV inh: 10%; Lassa entry inh: inconclusive; Vaccinia mCherry: 1.3µM*

Results for Cc1cc(OC(C)C(=O)N(Cc2ccco2)Cc2ccco2)cc(C)c1Cl (centres undefined) ?
VACV Venus inh: -5%; Marburg entry inh: inconclusive; FMDV inh: inconclusive; Lassa entry inh: 8%[46.1 µM]; Vaccinia mCherry: 2%

How did CN1CCCCC1C(=O)N1CCC(Oc2cccc(CN3CCN(c4ccccn4)CC3)c2)CC1 (centres undefined) do in these assays?
VACV Venus inh: -3%; FMDV inh: -7%; Vaccinia mCherry: -10%

How did O=C(OCc1ccc(F)cc1)c1ccc2c(c1)-c1ccccc1C2=O do in these assays?
VACV Venus inh: -19%; Marburg entry inh: -3%; HCV inh: -29%; FMDV inh: 44%; Lassa entry inh: 1.1µM*

Results for C=C(C)C(O)C=Cc1ccccc1OC (centres undefined) ?
Marburg entry inh: 6%[14.2 µM]

Results for CCC(Sc1nc2cc(OC)c(OC)cc2c(=O)n1Cc1ccc(Cl)cc1)C(=O)NCCOC (centres undefined) ?
VACV Venus inh: -16%; FMDV inh: -11%; Lassa entry inh: -18%[46.1 µM]; Vaccinia mCherry: -14%

Results for Cc1[nH]nc(-c2ccc(O)c(C)c2O)c1-c1cnn(-c2ccccc2)c1 ?
Marburg entry inh: inconclusive; HCV inh: 4µM*; FMDV inh: -2%; Lassa entry inh: -13%

Results for CCCn1cc2c(c1-c1ccc(C)cc1)c(=O)n(C)c(=O)n2C ?
VACV Venus inh: -11%; Marburg entry inh: inconclusive; HCV inh: -23%; FMDV inh: -22%; Lassa entry inh: inconclusive; Vaccinia mCherry: -13%

What do the screens show for `Cc1cnc(NC(=O)c2ccc3c(c2)OCCO3)s1`?
HCV inh: 2%; FMDV inh: 10µM*

Results for Cc1ccc(Cn2c(CN(C)Cc3ccccc3)nc3c2c(=O)n(C)c(=O)n3C)cc1 ?
Marburg entry inh: -22%; HCV inh: inconclusive; FMDV inh: inconclusive; Lassa entry inh: inconclusive

How did COc1ccccc1C(=O)c1cn(CC(=O)Nc2ccccc2F)c2nc(C)ccc2c1=O do in these assays?
VACV Venus inh: 7%; FMDV inh: -5%; Lassa entry inh: 2%[46.1 µM]; Vaccinia mCherry: 5%

What do the screens show for `Cc1cccc(C)c1Nc1nc2ccccc2o1`?
VACV Venus inh: -9%; HCV inh: -26%; FMDV inh: -22%; Vaccinia mCherry: inconclusive

How did CC1(C)CC(=O)C(C(C2=C(O)CC(C)(C)CC2=O)c2ccc(Br)s2)C(=O)C1 (centres undefined) do in these assays?
VACV Venus inh: -11%; Marburg entry inh: inconclusive; HCV inh: 4%; FMDV inh: 5.6µM*; Lassa entry inh: 13µM*; Vaccinia mCherry: -8%

How did COc1ccc(Cl)cc1NC(=O)c1cc(S(=O)(=O)N2CCCC2)cn1C do in these assays?
VACV Venus inh: -3%; HCV inh: 11µM*; FMDV inh: -1%; Vaccinia mCherry: 10%

What do the screens show for `O=C(Oc1c(CN2CCOCC2)cc(Cl)c2cccnc12)c1ccc(F)cc1`?
Marburg entry inh: 10µM*; HCV inh: 10µM*; FMDV inh: -21%; Lassa entry inh: inconclusive

Results for COc1ccc(N(C)S(=O)(=O)c2cccc(C(=O)NC3CCC(C)CC3)c2)cc1 (centres undefined) ?
VACV Venus inh: -22%; Marburg entry inh: inconclusive; HCV inh: inconclusive; FMDV inh: -19%; Lassa entry inh: inconclusive; Vaccinia mCherry: inactive

What do the screens show for `Fc1ccccc1-c1nnc2ccc3ccccc3n12`?
VACV Venus inh: -16%; Marburg entry inh: 2%[46.1 µM]; HCV inh: -8%; FMDV inh: -17%; Lassa entry inh: 9%[46.1 µM]; Vaccinia mCherry: inactive

Results for CC(=O)c1ccccc1OCC(O)CN1CCN(CCN2C(=O)c3cccc4cccc(c34)C2=O)CC1 (centres undefined) ?
VACV Venus inh: inconclusive; Marburg entry inh: inconclusive; HCV inh: 10µM*; FMDV inh: 28µM*; Lassa entry inh: inconclusive; Vaccinia mCherry: -21%

Screening data deposited in PubChem BioAssay by National Center for Advancing Translational Sciences (NCATS).
